{
  "source": "paper PMC5540273",
  "about": "(PLoS ONE, 2017)",
  "key": {"[1]": {"tested_on": "TGFBR2"}, "[2]": {"tested_on": "TNNI3K"}, "[3]": {"tested_on": "TRPM6"}, "[4]": {"tested_on": "TXK"}, "[5]": {"tested_on": "TYK2(JH1domain-catalytic)"}, "[6]": {"tested_on": "ULK2"}, "[7]": {"tested_on": "WNK4"}},
  "note": "pKd: −log10 of the molar value.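 Further: kd values determined as follow-up on hits from a single-replicate KINOMEscan panel screen.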",
  "data": [
    {"molecule": "N#Cc1ccc(-c2cc(-c3c[nH]nc3-c3ccccn3)ccn2)cc1", "note": "[GW693028]", "values": [
      {"measurement": "pKd", "setting": "[1]", "result": 6.24}
    ]},
    {"molecule": "c1ccc(-c2cc(-c3c[nH]nc3-c3ccccn3)ccn2)cc1", "note": "[GW576604]", "values": [
      {"measurement": "pKd", "setting": "[2]", "result": "< 5.00"}
    ]},
    {"molecule": "CCn1cnc2c(N)ncnc21", "note": "[GW345098]", "values": [
      {"measurement": "pKd", "setting": "[3]", "result": 6.62}
    ]},
    {"molecule": "O=C(NCCNc1ccnc(Nc2ccc(F)cc2)n1)c1cc2ccccc2s1", "note": "[GSK1379874]", "values": [
      {"measurement": "pKd", "setting": "[4]", "result": "< 5.00"}
    ]},
    {"molecule": "CN(C1=C(c2ccccc2)C(=O)NC1=O)c1ccccc1", "note": "[SB-334860]", "values": [
      {"measurement": "pKd", "setting": "[4]", "result": "< 5.00"}
    ]},
    {"molecule": "Cc1ccc(NC(=O)c2ccnc(N3CCN(C)CC3)c2)cc1-c1ccc(C(=O)NCC2CC2)cc1", "note": "[GW775604]", "values": [
      {"measurement": "pKd", "setting": "[5]", "result": "< 5.00"},
      {"measurement": "pKd", "setting": "[6]", "result": "< 5.00"}
    ]},
    {"molecule": "NS(=O)(=O)c1cccc(-c2ccc3nccc(-c4cccc(S(N)(=O)=O)c4)c3c2)c1", "note": "[GW867253]", "values": [
      {"measurement": "pKd", "setting": "[6]", "result": "< 5.00"}
    ]},
    {"molecule": "O=C1NC(=O)C(N2CCc3ccccc32)=C1c1cccc(Cl)c1", "note": "[SB-408010]", "values": [
      {"measurement": "pKd", "setting": "[7]", "result": "< 5.00"}
    ]}
  ]
}
